The list is not random: actives were taken first. Their share in the collection is about 19%.
TDP1 cell CPT: growth inhibition of DT40 Tdp1-/-;hTDP1 cells with camptothecin (screen for TDP1 inhibitors); chicken DT40 Tdp1-/-;hTDP1 cells + 20 nM CPT, ATP luminescence, 48 h; Potency, µM (highest dose often 46.2 µM), inactives show at the top dose activity change, negative = growth inhibition, most hits filed as inhibitors; hit rate 12% among 420,000; AID 686979; further: potency means the concentration at half of the fitted maximal effect; nearly all actives have a fitted effect of over 55% in size
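Chicken DT40 Tdp1-/- cells complemented with human TDP1, 400 cells/well, exposed to compounds plus 20 nM camptothecin for at least 48 h at 37 C; viability read as ATP content by CellTiter-Glo luminescence.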
HT1080 IDH1KD tx: toxicity to HT-1080 IDH1 knockdown cells (counter line); Potency, µM (titrated, usually from 46.1 µM), inactives show at the top dose activity, negative = toxicity, most hits filed as cytotoxic; hit rate 2% among 360,000; HT-1080 IDH1 knockdown viability, ATP luminescence, 48 h;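 further: potency means the concentration at half of the fitted maximal effect; 0% = DMSO wells and -100% = cell-free medium wells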
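CellTiter-Glo luminescence after 48 h compound exposure at 37 degrees C of IDH1-knockdown HT-1080 cells in 5% FBS RPMI. %Activity scaled between DMSO wells and cell-free media wells, with curves fitted and assigned curve classes.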
DT40 TDP1 no CPT: qHTS for Inhibitors of human tyrosyl-DNA phosphodiesterase 1 (TDP1): qHTS in cells in absence of CPT. hit rate 15% among 420,000. AID 686978, 2013. DT40 Tdp1-/- hTDP1 cells, no CPT, ATP luminescence, 48 h. Potency, µM (top dose mostly 46.2 µM), for inactives: at the highest dose activity change, negative = growth inhibition, hits mostly inhibitors; further: potency means the concentration at half of the fitted maximal effect; nearly all actives have a fitted effect of over 55% in size
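Cells were dispensed at 400 per well, compounds added by pin tool, plates incubated ≥48 hr at 37 °C, then CellTiter-Glo added for 30 min at room temperature before luminescence reading. Line: DT40 Tdp1-/- complemented with hTDP1; camptothecin omitted.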
IL-1B inflam inh: inflammasome signaling inhibition, IL-1 beta readout | THP-1 LPS/ATP IL-1B secretion, AlphaLISA, 16 h; active compounds read low | activity change, % at 57.5 µM | hit rate 4.7% among 360,000 | AID 743279; in the data active means activity change below about -50%; inconclusive means mostly about -30% to -49%
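THP-1 cells pretreated 1 hr with compounds (up to 57.5 uM final), then stimulated with LPS (250 ng/mL final) plus ATP (1.25 mM final); secreted IL-1B measured by AlphaLISA after 16 hr, decreased signal indicating inhibition.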
HT1080NT lethal: kills 2HG-producing HT-1080-NT fibrosarcoma cells | HT-1080-NT fibrosarcoma viability, CellTiter-Glo ATP luminescence, 48 h | Potency, µM (top dose mostly 46.1 µM), for the others: at the highest dose activity, negative = less viability, usual class: cytotoxic | hit rate 1.6% among 360,000 | AID 686970;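 further: NT is the 2HG producing partner of a matched IDH1 knockdown line; potency means the concentration at half of the fitted maximal effect; 0% = DMSO-treated cells and -100% = media-only wells without cells; nearly all actives have a fitted effect of over 55% in size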
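Viability of the 2HG-overproducing fibrosarcoma line after 48 hours of compound exposure at 37 degrees C was determined by luminescence with CellTiter-Glo, and concentration-effect curves were then fitted and categorized.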
uPA surface inh: blocks generation of uPA at the cell surface; hit rate 0.31% among 330,000; Potency, µM (series often up to 38.3 µM), inactives show top-dose activity change, negative = inhibition, actives largely listed as inhibitors; cell surface uPA generation assay, qHTS; active means well fitted inhibition curve with a large enough effect; inconclusive means small, poorly fitted or top-dose-only effect; inactive means no such curve, though single readings can be large or run the other way; tested in mouse RAW 264.7 cells; further: potency means the concentration at half of the fitted maximal effect; nearly all actives have a fitted effect of over 55% in size
Numbers without * were called inactive; ? = inconclusive; nt = no result given; [ ] = remark or other dose. Unless noted, the call rests on the fitted dose curve; in most records, active means well fitted curve in the direction sought with a large enough effect; inconclusive means small, poorly fitted or top-dose-only effect, or another doubt; inactive means no such curve, though single readings can be large; an effect the other way counts as inactive or inconclusive. Unless noted, on the % scale 0 is the no-effect control and ±100 the full control effect.

SMILES | TDP1 cell CPT | HT1080 IDH1KD tx | DT40 TDP1 no CPT | IL-1B inflam inh | HT1080NT lethal | uPA surface inh
COc1ccc(N2CCN(C(=O)c3ccc4c(=O)n(CCc5ccc(OC)c(OC)c5)c(=O)[nH]c4c3)CC2)cc1 | 14.6µM* | -9.5% | 16.4µM* | 11.9 | -5.1% | -0.2%
COc1ccccc1NC(=O)CCNS(=O)(=O)c1ccc2[nH]c(=O)oc2c1 | 23.1µM* | 6.8% | ? | 11.9 | -1.0% | 5.8%
CCOC(=O)C1(Cc2ccccc2)CCCN(C(=O)C=C(C)C)C1 (configuration not stated) | ? | 9.5% | -51.2% | 11.2 | 4.5% | -0.2%
CCCCn1c(N)c(N(CC(C)C)C(=O)CSCC(=O)Nc2ccc(C)cc2)c(=O)[nH]c1=O | -5.7% | 7.5% | -2.2% | -13.2 | -3.3% | 3.1%
Cc1cc(C)c2cc(C#N)c(NCCNC(=O)c3cccnc3)nc2c1 | ? | 1.3% | ? | -12.3 | 4.6% | nt
CC(=O)N(CCCc1ccc(C(C)(C)C)cc1)CCCN(C)C | 14.6µM* | 0.3% | ? | -19.1 | -2.1% | -6.5%
Cc1ccc(-c2nnc3c(C(F)(F)F)nc4ccccc4n23)cc1 | 20.6µM* | 12.1% | 20.6µM* | -25.9 | 3.8% | -2.0%
CC(=O)N1c2ccccc2Sc2ccccc21 | -4.5% | -3.3% | -29.7% | -13.9 | -2.2% | 6.0%
COc1ccc2[nH]cc(CCNC(=O)Cc3ccc(F)cc3)c2c1 | -0.4% | 6.5% | 1.6% | 23.5 | 8.1% | -15.8%
CSc1nc(C(=O)N2CCOc3ccc(CN4CCN(Cc5ccccn5)CC4)cc3C2)cs1 | 19.4%[9.04 µM] | nt | -12.1% | nt | nt | nt
Cc1ccc2cc(C)c(N3CCN(c4ccccn4)CC3)nc2c1 | 18.4µM* | 1.3% | ? | ? | -1.2% | -16.4%
CC(Sc1nc(N)c2c3c(sc2n1)CSC(C)(C)C3)C(=O)Nc1ccccc1 (configuration not stated) | 18.4µM* | -14.8% | 13µM* | ? | -17.4% | -9.3%
Cc1ccc(C(=O)c2c(N)c(C(=O)Nc3cccc(C(F)(F)F)c3)c3ccccn23)cc1 | -25.4% | nt | ? | nt | nt | nt
CC(=O)Nc1ccc(NC(=O)c2ccc3c(c2)CCN3S(=O)(=O)c2ccc(C)cc2)cc1 | -10.1% | nt | -0.9% | nt | nt | nt
COc1ccc(-c2nnn(CC(=O)N(CC3CCCO3)C(C(=O)NC(C)(C)C)c3ccco3)n2)cc1OC (configuration not stated) | -5.4% | 7.5% | -29.0% | 15.8 | 6.0% | -2.3%
N=C1C(=O)OCC1c1ccccc1NC(=O)CN1CCOCC1 (configuration not stated) | -6.8% | -1.6% | -17.0% | 28.5 | -8.9% | -0.6%
O=c1cc(N2CCOCC2)oc2c(-c3ccccc3)cccc12 | 8.2µM* | nt | 7.31µM* | nt | nt | nt
Cc1nn(CCO)c(N)c1C1(O)C(=O)Nc2c(Cl)cc(Cl)cc21 (configuration not stated) | 4.11µM* | -11.9% | 3.26µM* | 106.4 | -28.8% | -11.3%
CCCCCCCCN1C(=O)[C@H](CC(=O)N2CCSCC2)C[C@@]2(C(=O)OCC)CCCC=C12 | 20.6µM* | ? | 20.6µM* | ? | ? | nt
Cc1ccc(CCNS(=O)(=O)c2ccc3c(c2)C(C(C)C)C(=O)N3)cc1 (configuration not stated) | ? | nt | 20.6µM* | nt | nt | nt
COc1ccccc1/C=C/C(=O)Nc1cccc(S(=O)(=O)N2CCOCC2)c1 | ? | 6.8% | ? | -22.8 | 5.5% | 0.4%
O=C(NCCn1cc(SCc2ccccc2)c2ccccc21)c1c(F)cccc1F | ? | ? | 23.1µM* | ? | -18.0% | ?
